Experimental data: the supplement of paper PMC11732987, “Enantioselective OTUD7B fragment discovery through chemoproteomics screening and high-throughput optimisation” (Communications Chemistry, 2025)

Experiments:
Assay in all cases: log2 ratio of Biotin-Ahx-Ub-VS probe labelling (fragment/DMSO); higher = less target engagement (more negative = stronger competition), active = hit call of the paper (q ≤ 0.05, log2 ratio ≤ -1)
Conditions in all cases: compound concentration: 200 uM; treatment time: 3 h
[1] = biological target: USP34 (UniProt Q70CQ2)
Sequence of USP34 (Q70CQ2 whole entry, the tested form may be a part): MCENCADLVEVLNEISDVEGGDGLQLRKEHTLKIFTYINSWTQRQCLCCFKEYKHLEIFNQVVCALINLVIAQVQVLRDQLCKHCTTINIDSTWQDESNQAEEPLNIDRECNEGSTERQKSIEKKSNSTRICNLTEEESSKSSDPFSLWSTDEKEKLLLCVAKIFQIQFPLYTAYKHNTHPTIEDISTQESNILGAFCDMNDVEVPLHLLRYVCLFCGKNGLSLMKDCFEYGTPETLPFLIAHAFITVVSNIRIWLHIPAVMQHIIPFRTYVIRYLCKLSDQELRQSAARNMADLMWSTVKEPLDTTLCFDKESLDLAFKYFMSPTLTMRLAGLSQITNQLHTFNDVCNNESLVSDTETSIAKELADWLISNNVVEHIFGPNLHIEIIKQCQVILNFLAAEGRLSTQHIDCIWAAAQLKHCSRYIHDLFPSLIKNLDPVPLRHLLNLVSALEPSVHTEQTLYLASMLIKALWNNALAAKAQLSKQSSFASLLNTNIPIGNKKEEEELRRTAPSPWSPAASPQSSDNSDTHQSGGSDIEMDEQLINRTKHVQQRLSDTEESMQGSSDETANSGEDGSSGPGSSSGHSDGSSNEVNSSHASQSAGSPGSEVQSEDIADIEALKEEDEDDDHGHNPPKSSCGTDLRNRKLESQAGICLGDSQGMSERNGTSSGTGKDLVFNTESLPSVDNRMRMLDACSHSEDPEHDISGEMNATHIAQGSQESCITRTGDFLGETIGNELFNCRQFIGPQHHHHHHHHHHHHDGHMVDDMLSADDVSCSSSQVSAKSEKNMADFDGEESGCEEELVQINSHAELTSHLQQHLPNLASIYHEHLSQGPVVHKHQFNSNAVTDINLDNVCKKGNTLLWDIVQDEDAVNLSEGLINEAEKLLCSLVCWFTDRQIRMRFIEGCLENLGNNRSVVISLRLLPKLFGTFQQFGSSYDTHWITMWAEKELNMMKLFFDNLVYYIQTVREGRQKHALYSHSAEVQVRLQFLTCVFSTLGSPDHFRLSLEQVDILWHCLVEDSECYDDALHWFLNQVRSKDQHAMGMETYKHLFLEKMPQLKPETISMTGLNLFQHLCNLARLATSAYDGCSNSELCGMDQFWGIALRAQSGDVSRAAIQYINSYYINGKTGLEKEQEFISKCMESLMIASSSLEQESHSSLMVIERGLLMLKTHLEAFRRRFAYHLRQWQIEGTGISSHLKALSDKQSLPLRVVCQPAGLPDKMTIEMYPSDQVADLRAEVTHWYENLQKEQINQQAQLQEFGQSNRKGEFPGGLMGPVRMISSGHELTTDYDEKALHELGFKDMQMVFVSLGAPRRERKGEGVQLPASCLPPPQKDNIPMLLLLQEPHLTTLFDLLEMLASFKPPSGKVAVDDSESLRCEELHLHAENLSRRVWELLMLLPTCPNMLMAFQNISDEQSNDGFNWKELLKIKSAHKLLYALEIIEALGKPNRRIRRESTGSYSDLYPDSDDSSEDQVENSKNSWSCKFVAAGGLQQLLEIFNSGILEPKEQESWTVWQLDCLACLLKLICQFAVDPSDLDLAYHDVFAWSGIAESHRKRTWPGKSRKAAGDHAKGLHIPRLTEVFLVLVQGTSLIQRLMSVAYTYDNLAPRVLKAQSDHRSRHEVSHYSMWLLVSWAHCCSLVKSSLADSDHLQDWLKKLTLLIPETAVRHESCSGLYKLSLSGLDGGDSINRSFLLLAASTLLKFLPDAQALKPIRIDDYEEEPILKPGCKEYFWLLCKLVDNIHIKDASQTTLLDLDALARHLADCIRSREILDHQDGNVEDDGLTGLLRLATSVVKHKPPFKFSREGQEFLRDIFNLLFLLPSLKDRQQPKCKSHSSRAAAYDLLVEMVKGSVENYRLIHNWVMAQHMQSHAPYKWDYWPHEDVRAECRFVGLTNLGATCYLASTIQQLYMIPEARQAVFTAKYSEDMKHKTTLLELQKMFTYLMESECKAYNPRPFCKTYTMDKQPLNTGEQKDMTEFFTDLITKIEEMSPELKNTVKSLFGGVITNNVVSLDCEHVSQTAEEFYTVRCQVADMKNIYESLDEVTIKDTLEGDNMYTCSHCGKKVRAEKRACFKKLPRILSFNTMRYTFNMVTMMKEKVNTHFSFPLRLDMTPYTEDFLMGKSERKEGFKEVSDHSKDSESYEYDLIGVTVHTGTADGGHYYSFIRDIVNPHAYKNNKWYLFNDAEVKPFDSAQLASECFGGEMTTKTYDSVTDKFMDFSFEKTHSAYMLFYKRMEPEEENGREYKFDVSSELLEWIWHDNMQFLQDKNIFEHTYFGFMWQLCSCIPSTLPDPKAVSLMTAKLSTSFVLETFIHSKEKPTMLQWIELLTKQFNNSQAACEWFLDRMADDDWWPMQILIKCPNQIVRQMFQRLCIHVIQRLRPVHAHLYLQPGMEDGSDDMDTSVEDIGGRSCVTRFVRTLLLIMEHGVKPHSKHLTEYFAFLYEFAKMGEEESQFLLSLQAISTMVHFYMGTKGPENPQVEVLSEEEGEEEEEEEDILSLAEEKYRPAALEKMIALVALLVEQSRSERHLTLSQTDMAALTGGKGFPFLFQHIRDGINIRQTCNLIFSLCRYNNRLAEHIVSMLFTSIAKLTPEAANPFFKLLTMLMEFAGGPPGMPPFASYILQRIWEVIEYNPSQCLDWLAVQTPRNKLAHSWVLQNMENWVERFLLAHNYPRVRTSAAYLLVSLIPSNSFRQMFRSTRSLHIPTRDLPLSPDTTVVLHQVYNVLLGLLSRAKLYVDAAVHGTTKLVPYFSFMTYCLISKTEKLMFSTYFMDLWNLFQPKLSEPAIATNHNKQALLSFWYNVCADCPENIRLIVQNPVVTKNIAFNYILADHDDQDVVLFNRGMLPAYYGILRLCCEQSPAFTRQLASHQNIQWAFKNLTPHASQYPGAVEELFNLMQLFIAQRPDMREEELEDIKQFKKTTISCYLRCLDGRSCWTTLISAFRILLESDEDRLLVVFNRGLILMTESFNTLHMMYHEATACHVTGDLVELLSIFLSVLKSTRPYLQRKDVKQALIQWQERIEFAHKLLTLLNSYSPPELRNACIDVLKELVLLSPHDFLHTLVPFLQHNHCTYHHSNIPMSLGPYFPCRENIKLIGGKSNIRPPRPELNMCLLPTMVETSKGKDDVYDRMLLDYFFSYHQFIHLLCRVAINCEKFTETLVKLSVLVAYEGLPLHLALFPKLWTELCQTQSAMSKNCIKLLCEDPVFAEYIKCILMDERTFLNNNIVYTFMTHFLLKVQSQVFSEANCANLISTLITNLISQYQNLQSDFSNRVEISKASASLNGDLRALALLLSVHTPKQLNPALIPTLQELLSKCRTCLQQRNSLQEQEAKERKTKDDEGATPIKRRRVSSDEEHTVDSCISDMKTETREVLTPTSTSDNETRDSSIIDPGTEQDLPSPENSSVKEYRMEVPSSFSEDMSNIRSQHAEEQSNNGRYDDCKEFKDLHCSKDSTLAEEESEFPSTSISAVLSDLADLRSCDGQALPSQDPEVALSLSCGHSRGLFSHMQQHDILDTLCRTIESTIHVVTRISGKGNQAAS
Summary of the method: (§1)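 Fragment (200 µM) or vehicle was incubated for 3 h with triplicate HEK293T lysate samples of 495 µg, which were then treated with Biotin-Ahx-Ub-VS at 0.5 µM final for 1 h. Labelled DUBs were enriched on NeutrAvidin, digested with LysC and trypsin, and analysed by diaPASEF LC-MS/MS. Values are average log2 fragment/vehicle ratios from an unpaired t-test on global-median-normalised Spectronaut label-free quantities, using proteins with ≥2 unique peptides.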

[2] = biological target: T1, USP36 (UniProt Q9P275)
T1 sequence (whole entry): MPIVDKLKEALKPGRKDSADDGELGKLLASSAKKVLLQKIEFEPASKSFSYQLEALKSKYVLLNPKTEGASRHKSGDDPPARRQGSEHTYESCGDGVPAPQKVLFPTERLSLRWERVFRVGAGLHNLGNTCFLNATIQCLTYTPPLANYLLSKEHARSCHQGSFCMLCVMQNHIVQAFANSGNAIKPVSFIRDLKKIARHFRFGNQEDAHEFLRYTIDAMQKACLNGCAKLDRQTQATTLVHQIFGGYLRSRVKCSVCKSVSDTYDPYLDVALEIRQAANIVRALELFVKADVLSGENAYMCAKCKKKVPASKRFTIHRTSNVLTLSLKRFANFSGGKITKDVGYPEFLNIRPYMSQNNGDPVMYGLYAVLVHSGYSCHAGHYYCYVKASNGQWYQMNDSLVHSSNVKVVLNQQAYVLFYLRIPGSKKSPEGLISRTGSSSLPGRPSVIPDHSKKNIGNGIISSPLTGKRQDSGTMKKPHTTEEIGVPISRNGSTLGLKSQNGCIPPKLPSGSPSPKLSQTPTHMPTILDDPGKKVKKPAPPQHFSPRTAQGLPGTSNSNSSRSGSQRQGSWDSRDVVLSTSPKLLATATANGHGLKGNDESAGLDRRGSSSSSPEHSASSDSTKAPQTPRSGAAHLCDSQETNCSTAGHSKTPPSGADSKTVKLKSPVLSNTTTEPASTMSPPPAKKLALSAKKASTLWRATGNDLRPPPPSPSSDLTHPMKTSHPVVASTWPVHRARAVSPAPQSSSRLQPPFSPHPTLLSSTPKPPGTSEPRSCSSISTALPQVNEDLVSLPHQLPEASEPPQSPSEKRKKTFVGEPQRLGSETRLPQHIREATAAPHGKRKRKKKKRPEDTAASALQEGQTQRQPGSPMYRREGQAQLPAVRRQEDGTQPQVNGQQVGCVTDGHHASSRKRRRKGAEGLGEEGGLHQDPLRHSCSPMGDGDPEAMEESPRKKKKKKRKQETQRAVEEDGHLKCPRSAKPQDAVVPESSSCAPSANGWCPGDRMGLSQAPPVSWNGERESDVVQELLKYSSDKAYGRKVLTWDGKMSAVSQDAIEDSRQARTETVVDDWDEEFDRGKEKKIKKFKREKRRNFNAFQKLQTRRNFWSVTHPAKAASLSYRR
Summary of the method: as §1

[3] = biological target: T2, USP38 (UniProt Q8NB14)
T2 sequence (whole entry): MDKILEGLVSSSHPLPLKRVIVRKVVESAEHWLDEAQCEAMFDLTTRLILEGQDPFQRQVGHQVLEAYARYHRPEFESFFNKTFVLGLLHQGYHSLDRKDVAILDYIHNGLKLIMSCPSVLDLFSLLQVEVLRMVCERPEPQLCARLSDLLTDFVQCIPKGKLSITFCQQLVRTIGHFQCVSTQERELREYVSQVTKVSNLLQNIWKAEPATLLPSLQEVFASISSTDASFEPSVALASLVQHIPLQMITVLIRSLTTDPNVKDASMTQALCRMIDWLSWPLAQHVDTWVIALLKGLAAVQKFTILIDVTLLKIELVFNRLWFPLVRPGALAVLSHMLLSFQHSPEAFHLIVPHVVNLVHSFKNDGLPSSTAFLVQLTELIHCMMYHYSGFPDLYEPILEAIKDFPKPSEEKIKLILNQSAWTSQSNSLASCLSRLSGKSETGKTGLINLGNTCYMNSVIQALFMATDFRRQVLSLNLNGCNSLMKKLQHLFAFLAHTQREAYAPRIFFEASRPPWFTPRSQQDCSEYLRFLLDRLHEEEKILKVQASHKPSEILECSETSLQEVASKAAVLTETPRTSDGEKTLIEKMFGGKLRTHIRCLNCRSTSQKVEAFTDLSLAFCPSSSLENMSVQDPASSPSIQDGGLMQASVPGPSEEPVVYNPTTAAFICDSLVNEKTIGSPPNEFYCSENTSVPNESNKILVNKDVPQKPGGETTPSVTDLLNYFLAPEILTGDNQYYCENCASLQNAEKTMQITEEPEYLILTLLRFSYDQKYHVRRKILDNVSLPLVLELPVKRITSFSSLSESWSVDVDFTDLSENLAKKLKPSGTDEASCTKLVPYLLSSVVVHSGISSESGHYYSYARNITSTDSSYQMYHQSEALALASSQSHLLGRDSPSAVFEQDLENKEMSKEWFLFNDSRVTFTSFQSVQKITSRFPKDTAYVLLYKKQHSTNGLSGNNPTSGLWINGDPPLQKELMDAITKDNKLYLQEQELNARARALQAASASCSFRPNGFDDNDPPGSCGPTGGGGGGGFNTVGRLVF
Summary of the method: as §1

[4] = biological target: T3, USP39 (UniProt Q53GS9)
T3 sequence (whole entry): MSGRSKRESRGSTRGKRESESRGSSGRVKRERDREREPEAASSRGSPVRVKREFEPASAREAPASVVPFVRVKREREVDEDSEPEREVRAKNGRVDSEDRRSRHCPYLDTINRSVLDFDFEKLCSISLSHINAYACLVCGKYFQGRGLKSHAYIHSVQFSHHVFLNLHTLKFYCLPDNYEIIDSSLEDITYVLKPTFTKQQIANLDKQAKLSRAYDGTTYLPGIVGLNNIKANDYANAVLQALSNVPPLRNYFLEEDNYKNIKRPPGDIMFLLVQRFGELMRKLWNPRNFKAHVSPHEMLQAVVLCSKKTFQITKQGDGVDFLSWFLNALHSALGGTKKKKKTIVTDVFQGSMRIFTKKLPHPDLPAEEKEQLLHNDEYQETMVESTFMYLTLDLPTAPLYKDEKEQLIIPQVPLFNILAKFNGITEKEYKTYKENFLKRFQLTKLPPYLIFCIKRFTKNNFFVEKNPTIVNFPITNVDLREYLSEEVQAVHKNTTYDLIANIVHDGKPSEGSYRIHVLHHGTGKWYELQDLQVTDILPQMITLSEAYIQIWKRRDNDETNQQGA
Summary of the method: as §1

[5] = biological target: T4, USP4 (UniProt Q13107)
T4 sequence (whole entry): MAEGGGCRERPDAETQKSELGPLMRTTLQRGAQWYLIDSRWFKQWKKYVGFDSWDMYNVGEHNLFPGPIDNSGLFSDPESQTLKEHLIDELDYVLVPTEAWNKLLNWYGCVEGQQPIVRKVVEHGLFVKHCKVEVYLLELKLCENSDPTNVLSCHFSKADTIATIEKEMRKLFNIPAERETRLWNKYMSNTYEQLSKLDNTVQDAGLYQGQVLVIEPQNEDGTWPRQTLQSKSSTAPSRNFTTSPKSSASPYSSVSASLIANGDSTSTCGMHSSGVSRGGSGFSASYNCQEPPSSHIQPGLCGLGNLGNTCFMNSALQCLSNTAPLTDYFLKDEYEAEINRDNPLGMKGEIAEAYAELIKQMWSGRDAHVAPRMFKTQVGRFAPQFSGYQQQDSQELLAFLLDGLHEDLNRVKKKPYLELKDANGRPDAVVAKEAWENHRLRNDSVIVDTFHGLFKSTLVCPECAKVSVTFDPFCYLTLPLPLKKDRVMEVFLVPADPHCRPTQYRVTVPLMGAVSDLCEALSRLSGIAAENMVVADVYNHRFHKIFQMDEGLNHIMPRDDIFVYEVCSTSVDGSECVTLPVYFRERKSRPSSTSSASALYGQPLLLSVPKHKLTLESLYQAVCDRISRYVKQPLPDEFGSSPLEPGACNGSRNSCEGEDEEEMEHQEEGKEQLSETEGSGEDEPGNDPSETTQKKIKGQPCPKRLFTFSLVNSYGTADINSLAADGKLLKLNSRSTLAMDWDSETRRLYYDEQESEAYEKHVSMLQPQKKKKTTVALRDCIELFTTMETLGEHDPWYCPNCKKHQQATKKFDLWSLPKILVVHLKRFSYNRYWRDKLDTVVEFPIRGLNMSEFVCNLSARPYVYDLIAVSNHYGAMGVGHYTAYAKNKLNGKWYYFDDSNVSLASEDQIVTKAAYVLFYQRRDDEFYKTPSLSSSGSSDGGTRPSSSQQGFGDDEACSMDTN
Summary of the method: as §1

Measured: log2 ratio of Biotin-Ahx-Ub-VS probe labelling

Cc1ccc(N(CCC#N)C(=O)CCl)cc1C
inactive: [1] -0.0882 | [2] -0.062 | [3] -0.15 | [4] 0.18 | [5] 0.0498
